Source: PubChem BioAssay (The Scripps Research Institute Molecular Screening Center)
Most compounds without a hit are left out; they make up all but 2.3% or so of the library.
CHRM1 agonist – agonists of human M1 muscarinic receptor; P11229; CHO-K1 hM1, Fluo-8 calcium fluorescence, agonist mode; 0% DMSO, 100% acetylcholine EC100; activation, % at 3 µM; 0.33% of 360,000 active; AID 588814;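 active = activation above the run's mean compound activation plus 3 SD, cut at about 16% in these data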;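 note: peak over basal fluorescence ratio within a 140 s kinetic read after compound addition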
Target sequence (P11229 whole entry, looked up): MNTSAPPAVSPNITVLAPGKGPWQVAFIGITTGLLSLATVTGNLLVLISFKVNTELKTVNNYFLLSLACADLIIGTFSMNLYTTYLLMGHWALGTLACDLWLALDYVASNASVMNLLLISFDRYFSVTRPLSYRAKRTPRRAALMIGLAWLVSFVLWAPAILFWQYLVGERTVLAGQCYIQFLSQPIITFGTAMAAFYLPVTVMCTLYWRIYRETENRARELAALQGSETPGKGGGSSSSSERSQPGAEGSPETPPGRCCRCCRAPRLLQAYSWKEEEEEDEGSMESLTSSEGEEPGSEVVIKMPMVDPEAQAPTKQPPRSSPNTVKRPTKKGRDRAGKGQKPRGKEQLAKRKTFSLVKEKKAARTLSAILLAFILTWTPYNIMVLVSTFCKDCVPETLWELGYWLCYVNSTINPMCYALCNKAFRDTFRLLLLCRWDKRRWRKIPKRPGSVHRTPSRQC
CHRM1 PAM – positive allosteric modulators of human M1 muscarinic receptor. CHO-K1 hM1, Fluo-8 calcium fluorescence, ACh EC20; 0% = ACh EC20, 100% = maximal ACh. activation, % at 3 µM. 0.088% of 360,000 active. AID 588819; in the data active = activation above about 19%, passing the limit was not always enough
CHRM1 antagonist – human CHRM1 antagonism; P11229; CHO-K1 hM1, Fluo-8 calcium fluorescence, ACh EC80 antagonist; inhibition, % at 3 µM; 1.3% of 360,000 active;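 active = percent inhibition above its own plate's cutoff, namely the mean of that plate's compound wells plus 3 SD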;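 note: peak over basal fluorescence ratio during 140 s after agonist addition; 0% = ACh EC80 plus DMSO and 100% = DMSO alone without agonist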
CHO-K1 Ca antag – nonselective inhibitor or artifact in parental CHO-K1 cells | 0.6% of 360,000 active | inhibition, % at 3 µM | AID 602250 | ATP-induced calcium, Fluo-8 fluorescence;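 active = inhibition above a per-plate cutoff, the plate's mean sample inhibition plus 3 SD, cut at about 24% in these data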;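 note: 0% = DMSO plus EC80 ATP and 100% = DMSO alone without ATP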
M1 ag parental – M1 agonist counterscreen hit in parental CHO-K1 cells; Fluo-8 calcium fluorescence; scaled to maximal ATP response, vehicle zero; activation, % at 3 µM; 0.48% of 360,000 active; AID 602248; in the data active = activation above about 15%;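 note: untransfected CHO-K1 host cells lacking M1 receptor as counterscreen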
CHO-K1 Ca PAM – counter-screen for M1 PAMs: effect in parental CHO-K1 cells. ATP EC20, Fluo-8 calcium fluorescence; 0% at ATP EC20, 100% at ATP max. activation, % at 3 µM. 0.02% of 360,000 active;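 active = activation above the run cutoff, the mean activation of all test compounds plus 3 SD, cut at about 40% in these data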;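 note: peak over basal fluorescence ratio in a 140 s read after ATP addition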
Starred values were filed as active, the others as inactive.

For CNC(=O)COC(=O)CCC(=O)c1cccs1 the results were CHRM1 agonist -0.4, CHRM1 PAM 10.9, CHRM1 antagonist -10.2, CHO-K1 Ca antag -14.0, M1 ag parental 0.8 and CHO-K1 Ca PAM 17.9.
O=C(Nc1nnc(SCc2ccc(Cl)cc2)s1)C1CCCO1 (configuration not stated) was read as CHRM1 agonist -2.5, CHRM1 PAM -1.7, CHRM1 antagonist 3.4, CHO-K1 Ca antag 30.6*, M1 ag parental 0.0 and CHO-K1 Ca PAM -9.1.
`CC(C)Cc1nc2oc3c(Cl)ncnc3c2c2c1CCCC2` gave CHRM1 agonist -4.1, CHRM1 PAM 3.3, CHRM1 antagonist 1.1, CHO-K1 Ca antag 1.9, M1 ag parental 0.1 and CHO-K1 Ca PAM -2.5.
`Cc1nc(-c2ccc(O)c(O)c2)cs1` gave CHRM1 agonist -3.4, CHRM1 PAM 5.2, CHRM1 antagonist 1.3, CHO-K1 Ca antag 26.5*, M1 ag parental -0.1 and CHO-K1 Ca PAM -8.6.
Screening O=C(CN1C(=O)C2CC=CCC2C1=O)Nc1ccc(F)cc1F (configuration not stated) returned CHRM1 agonist 0.6, CHRM1 PAM 12.5, CHRM1 antagonist -8.2, CHO-K1 Ca antag 2.5, M1 ag parental -0.2 and CHO-K1 Ca PAM 8.5.
Fc1ccc(-c2cc(C(F)(F)C(F)F)[nH]n2)cc1 was read as CHRM1 agonist 28.5*, CHRM1 PAM -7.3, CHRM1 antagonist 14.1, CHO-K1 Ca antag -1.5, M1 ag parental 26.3* and CHO-K1 Ca PAM 5.9.
Screening O=C(Nc1ccc(S(=O)(=O)NCc2ccccc2)cc1)Nc1ccc2c(c1)OCO2 returned CHRM1 agonist 3.3, CHRM1 PAM -11.5, CHRM1 antagonist 27.1*, CHO-K1 Ca antag 4.8, M1 ag parental 10.1 and CHO-K1 Ca PAM 10.1.
`CCN(C[C@H]1N[C@@](C)(C(=O)OC)[C@H]2C(=O)N(C)C(=O)[C@@H]12)C(=O)C1CCCCC1` gave CHRM1 agonist 1.4, CHRM1 PAM 7.5, CHRM1 antagonist -13.0, CHO-K1 Ca antag -1.7, M1 ag parental 0.0 and CHO-K1 Ca PAM 3.0.
Screening CC(C)NS(=O)(=O)c1ccc(OCC(=O)N2CCN(c3ccccc3)CC2)cc1 returned CHRM1 agonist -2.7, CHRM1 PAM 4.3, CHRM1 antagonist -11.6, CHO-K1 Ca antag -4.3, M1 ag parental 0.7 and CHO-K1 Ca PAM 7.3.
Screening CCN(CC)CCn1c2ccccc2c2n[nH]c(=S)nc21 returned CHRM1 agonist -10.3, CHRM1 PAM -27.5, CHRM1 antagonist 35.8*, CHO-K1 Ca antag 9.0, M1 ag parental 0.1 and CHO-K1 Ca PAM -3.9.
Screening O=C(NCc1ccccc1)/C(=C\c1ccc([N+](=O)[O-])cc1)NC(=O)c1ccco1 returned CHRM1 agonist 17.0*, CHRM1 PAM 15.1, CHRM1 antagonist -11.2, CHO-K1 Ca antag -0.9, M1 ag parental 1.3 and CHO-K1 Ca PAM -2.0.
Screening CCCN(Cc1cc2ccccc2[nH]c1=O)C(=O)c1cccc([N+](=O)[O-])c1 returned CHRM1 agonist -0.1, CHRM1 PAM 18.1, CHRM1 antagonist -22.5, CHO-K1 Ca antag 1.1, M1 ag parental 0.1 and CHO-K1 Ca PAM -13.7.
Screening CSc1cccc(NC(=S)N(CCCN2CCCC2)Cc2cccn2Cc2ccc(Cl)cc2)c1 returned CHRM1 agonist -3.3, CHRM1 PAM -6.6, CHRM1 antagonist 7.5, CHO-K1 Ca antag 1.5, M1 ag parental 2.1 and CHO-K1 Ca PAM 8.3.
For O=C(c1ccc(CN2CCOCC2)cc1)N1CCC(Cc2ccccc2)CC1 the results were CHRM1 agonist -4.2, CHRM1 PAM -1.4, CHRM1 antagonist -0.4, CHO-K1 Ca antag -6.0, M1 ag parental 1.1 and CHO-K1 Ca PAM 12.7.
O=C(OCn1nnc2ccccc2c1=O)c1ccc(S(=O)(=O)N2CCOCC2)cc1 was read as CHRM1 agonist -3.6, CHRM1 PAM 4.9, CHRM1 antagonist -3.6, CHO-K1 Ca antag -7.8, M1 ag parental 1.9 and CHO-K1 Ca PAM 16.8.
Screening C#CCN1C(C)=CC(=O)[C@@H](O)[C@H]1c1ccccc1Br returned CHRM1 agonist -4.0, CHRM1 PAM 7.4, CHRM1 antagonist -8.8, CHO-K1 Ca antag -10.3, M1 ag parental 0.4 and CHO-K1 Ca PAM 14.8.
Screening CCN(CC)c1ccc2cc(C=O)c(=O)oc2c1 returned CHRM1 agonist 52.9*, CHRM1 PAM -17.5, CHRM1 antagonist 19.0, CHO-K1 Ca antag 11.4, M1 ag parental 25.6* and CHO-K1 Ca PAM -4.8.
CCCc1nnc(NC(=O)CCC(=O)N2CCN(Cc3ccc(OC)c(F)c3)CC2)s1 was read as CHRM1 agonist -4.5, CHRM1 PAM -20.7, CHRM1 antagonist 49.2*, CHO-K1 Ca antag -15.0, M1 ag parental 3.1 and CHO-K1 Ca PAM -7.9.
`N#Cc1c(C(F)(F)F)cc(-c2ccco2)nc1SCc1ccccn1` gave CHRM1 agonist 8.5, CHRM1 PAM -8.7, CHRM1 antagonist 24.5, CHO-K1 Ca antag 17.8, M1 ag parental 18.0* and CHO-K1 Ca PAM 1.3.
For CC(C)C1OC(CCc2ccccc2)Cc2[nH][nH]c(=O)c21 (configuration not stated) the results were CHO-K1 Ca antag -20.1, M1 ag parental 1.2 and CHO-K1 Ca PAM 27.4.
`N#Cc1ccsc1NC(=O)c1ccc(Cl)c([N+](=O)[O-])c1` gave CHRM1 agonist 8.0, CHRM1 PAM -9.3, CHRM1 antagonist 26.0, CHO-K1 Ca antag 13.3, M1 ag parental 18.6* and CHO-K1 Ca PAM -10.2.
`CCOC(=O)c1sc(-c2ccc(OC)cc2)cc1N` gave CHRM1 agonist 4.2, CHRM1 PAM 8.4, CHRM1 antagonist -1.7, CHO-K1 Ca antag 27.5*, M1 ag parental -0.1 and CHO-K1 Ca PAM -6.0.
COc1ccc(NC(=O)c2cccc(N3C(=O)C4C5C=CC(C5)C4C3=O)c2)c(OC)c1 (configuration not stated) was read as CHRM1 agonist -1.7, CHRM1 PAM 1.4, CHRM1 antagonist -6.4, CHO-K1 Ca antag -11.9, M1 ag parental 1.5 and CHO-K1 Ca PAM 4.0.
CCOC(=O)c1sc(=S)n(-c2ccccc2Cl)c1C was read as CHRM1 agonist -7.1, CHRM1 PAM -26.6, CHRM1 antagonist 52.0*, CHO-K1 Ca antag -13.4, M1 ag parental 0.1 and CHO-K1 Ca PAM 19.8.
`Cc1ccc(C)c(C(O)c2ncc(-c3ccc4ccccc4c3)[nH]2)c1` (configuration not stated) gave CHRM1 agonist 9.7, CHRM1 PAM 1.8, CHRM1 antagonist -7.7, CHO-K1 Ca antag -8.3, M1 ag parental 3.5 and CHO-K1 Ca PAM -2.9.
`CCCN1C(=O)/C(=C/c2ccc(N3CCCC3)c(C)c2)NC1=S` gave CHRM1 agonist 46.9*, CHRM1 PAM -8.2, CHRM1 antagonist 58.7*, CHO-K1 Ca antag 59.6*, M1 ag parental 54.0* and CHO-K1 Ca PAM 0.1.
